# PubChem BioAssay (Tox21)
# Values without a mark were called inactive. Inconclusive results are not listed. Entries that show only a call come without a potency. Active and inactive are the calls of the source. Unless noted, calls come from the whole dose curve; as a rule, active = well fitted curve in the direction sought with a large enough effect in the repeat runs; inconclusive = weak or mixed curves; inactive = no such curve, though single readings can be large; an effect the other way counts as inactive or inconclusive.
# Legend:
# [1] = qHTS assay for small molecule agonists of the p53 signaling pathway - cell viability (AID 651633; calls by dose curve; note: nearly all actives have a fitted effect of over 30% in size; note: potency is the fitted concentration of half-maximal effect)
# Summary of the method: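 Viability counter-read: CellTiter-Glo luminescence (30 min, room temperature) in the same p53RE-bla plates. These plates had been exposed to compounds for 16 h at 37 C.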
# [2] = qHTS assay to test for compound auto fluorescence at 590 nm (red) in HepG2 cells (AID 720674)
# Summary of the method: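 Red autofluorescence (Ex/Em 540/590 nm, Rose Bengal sodium equivalents) was measured in HepG2 cells, 2,000 per well in MEM plus 10% FBS, plated overnight at 37 C. Readings were taken 1 hr after adding 23 nL compound or DMSO, at 37 C and 5% CO2.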
# [3] = qHTS assay to test for compound auto fluorescence at 535 nm (green) in HepG2 cells (AID 720675)
# [4] = qHTS assay to test for compound auto fluorescence at 460 nm (blue) in HEK293 cells (AID 720678)
# Summary of the method: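 HEK293 cells (2,000 per well, medium with 10% dialyzed FBS) attached for 4-5 hr at 37C, then received compound and stood overnight at 37C, 5% CO2. Blue fluorescence was read at Ex/Em 405/460 nm and expressed relative to triamterene.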
# [5] = qHTS assay to test for compound auto fluorescence at 535 nm (green) in HEK293 cells (AID 720680)
# [6] = qHTS assay to test for compound auto fluorescence at 460 nm (blue) in HEK293 cell free culture (AID 720681)
# Summary of the method: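 Blue fluorescence (Ex 405/Em 460 nm, triamterene-equivalent) was read immediately after pin transfer of compound or DMSO into medium (DMEM, 10% FBS) without cells.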
# [7] = qHTS assay to test for compound auto fluorescence at 535 nm (green) in HEK293 cell free culture (AID 720682)
# Summary of the method: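 Each library compound, or DMSO control, is added by pintool to medium alone, comprising DMEM and 10% FBS. Emission at 535 nm following 485 nm excitation is quantified against fluorescein.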
# [8] = qHTS assay to test for compound auto fluorescence at 590 nm (red) in HEK293 cell free culture (AID 720683)
# Summary of the method: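 Red-channel autofluorescence of compounds in culture medium (DMEM, 10% FBS), no cells, measured at 540/590 nm. Rose Bengal sodium is the reference fluorophore for equivalence.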
# [9] = qHTS assay to test for compound auto fluorescence at 590 nm (red) in HepG2 cell free culture (AID 720684)
# Summary of the method: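 Plate contents were MEM with 10% FBS plus test compound or DMSO, no cells. Fluorescence was recorded with 540 nm excitation and 590 nm emission.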
# [10] = qHTS assay to test for compound auto fluorescence at 460 nm (blue) in HepG2 cell free culture (AID 720685)
# Summary of the method: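 Compound (23 nL) or DMSO pinned into cell-free MEM with 10% FBS; blue fluorescence read at 405/460 nm excitation/emission, expressed as auto-fluorescence equivalency to triamterene.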
# [11] = qHTS assay to test for compound auto fluorescence at 535 nm (green) in HepG2 cell free culture (AID 720686)
# [12] = qHTS assay to test for compound auto fluorescence at 460 nm (blue) in HepG2 cells (AID 720687)
# Summary of the method: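 Blue-channel autofluorescence (Ex/Em 405/460 nm, triamterene-equivalent) was measured after 1 hr compound exposure at 37 C, 5% CO2. Cells were HepG2, plated overnight at 37 C in MEM plus 10% FBS.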
# [13] = target: Glucocorticoid receptor (Homo sapiens) (UniProt P04150); assay: qHTS assay to identify small molecule agonists of the glucocorticoid receptor (GR) signaling pathway (AID 720691; active = well fitted activation curve with a large enough effect in the signal ratio in the repeat runs, not every such curve was filed as active; the % refers to the signal ratio)
# Chain of Glucocorticoid receptor (Homo sapiens) (P04150 whole entry, looked up): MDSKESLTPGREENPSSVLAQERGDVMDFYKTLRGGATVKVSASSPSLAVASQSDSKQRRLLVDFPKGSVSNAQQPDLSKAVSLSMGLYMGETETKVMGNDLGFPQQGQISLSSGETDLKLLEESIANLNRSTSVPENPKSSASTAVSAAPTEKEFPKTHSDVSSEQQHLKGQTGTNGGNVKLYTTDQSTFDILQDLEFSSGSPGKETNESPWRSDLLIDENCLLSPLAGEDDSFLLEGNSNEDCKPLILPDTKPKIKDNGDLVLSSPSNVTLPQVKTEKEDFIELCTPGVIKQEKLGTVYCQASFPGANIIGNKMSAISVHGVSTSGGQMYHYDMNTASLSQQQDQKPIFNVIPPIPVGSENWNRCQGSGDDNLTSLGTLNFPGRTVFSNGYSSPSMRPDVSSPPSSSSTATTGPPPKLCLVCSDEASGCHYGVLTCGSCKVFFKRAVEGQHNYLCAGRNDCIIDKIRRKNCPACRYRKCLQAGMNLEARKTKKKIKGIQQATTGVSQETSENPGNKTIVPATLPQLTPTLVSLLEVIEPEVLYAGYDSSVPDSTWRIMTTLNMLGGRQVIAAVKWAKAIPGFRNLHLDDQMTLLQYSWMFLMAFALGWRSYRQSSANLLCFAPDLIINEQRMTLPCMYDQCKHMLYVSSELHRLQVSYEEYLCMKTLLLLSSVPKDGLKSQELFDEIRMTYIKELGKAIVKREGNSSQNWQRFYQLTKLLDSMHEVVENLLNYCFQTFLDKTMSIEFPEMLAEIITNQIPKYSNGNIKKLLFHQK
# Summary of the method: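 Reporter read-out: fluorescence intensity following 2 h room-temperature LiveBLAzer B/G FRET substrate loading. Prior step: GR-bla HeLa cells held 4 h, then treated 18 h at 37 C.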
# [14] = target: Glucocorticoid receptor (Homo sapiens) (UniProt P04150); assay: qHTS assay to identify small molecule antagonists of the glucocorticoid receptor (GR) signaling pathway (AID 720692; active = well fitted inhibition curve with a large enough effect in the signal ratio in the repeat runs, not every such curve was filed as active; the % refers to the signal ratio; note: potency is the fitted concentration of half-maximal effect)
# Summary of the method: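 Dexamethasone (5 nM final) stimulated a stably integrated GRE-beta-lactamase reporter in HeLa cells during 18 h co-incubation with compounds; signal was quantified as fluorescence intensity of B/G FRET substrate after 2 h.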
# [15] = qHTS assay for small molecule disruptors of the mitochondrial membrane potential - cell viability (AID 720634; calls by dose curve;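 note: human HepG2 liver cancer cells; series mostly up to about 83 µM; nearly all actives have a fitted effect of over 20% in size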)
# Summary of the method: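 Measuring cytotoxicity alongside mitochondrial potential, the screen quantified ATP by luminescence in HepG2 cells after 1 hr compound incubation and a 30 min room-temperature CellTiter-Glo step.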
# [16] = qHTS assay for small molecule disruptors of the mitochondrial membrane potential (AID 720635); note: potency is the fitted concentration of half-maximal effect
# Summary of the method: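 Mitochondrial membrane potential tracked with Mito-MPS dye, red aggregates (ex 540/em 590 nm) against green monomers (ex 490/em 535 nm). Compound treatment 1 hr at 37C, dye 30 min in HepG2.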
# [17] = qHTS assay to test for compound auto fluorescence at 590 nm (red) in HEK293 cells (AID 720679)
# Summary of the method: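 HEK293 cells (2,000/well, medium with 10% dialyzed FBS) attached for 4-5 hr at 37C, received 23 nL compound and were incubated overnight at 37C, 5% CO2. Red fluorescence was then read at 540/590nm Ex/Em, referenced to Rose Bengal sodium.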
# [18] = qHTS assay for small molecules that induce genotoxicity in human embryonic kidney cells expressing luciferase-tagged ATAD5 (AID 651632); note: nearly all actives have a fitted effect of over 15% in size
# Summary of the method: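 Reporter cells (HEK293T) express luciferase-tagged ATAD5, a protein that accumulates after DNA damage. Treat 16 hr at 37C/5% CO2, add Amplite, wait 30 min at RT, and read luminescence.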
# [19] = qHTS assay for small molecules that induce genotoxicity in human embryonic kidney cells expressing luciferase-tagged ATAD5 - cell viability (AID 651634; calls by dose curve; note: nearly all actives have a fitted effect of over 25% in size; note: potency is the fitted concentration of half-maximal effect)
# Summary of the method: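 Seeding of 2,000 HEK293T ATAD5-luciferase cells per well preceded pin-tool compound transfer. Plates sat 15.5 hr at 37C under 5% CO2, then fluorescence was read after 30 min with CellTiter-Fluor.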
compound,measurement,setting,value
CC(C)c1nnc2ccc(-c3ocnc3-c3cc(F)ccc3F)cn12,Potency,[1],inactive
same,outcome,[2],inactive
same,outcome,[3],inactive
same,Potency,[4],inactive
same,outcome,[5],inactive
same,Potency,[6],inactive
same,outcome,[7],inactive
same,outcome,[8],inactive
same,outcome,[9],inactive
same,Potency,[10],inactive
same,outcome,[11],inactive
same,Potency,[12],inactive
same,Potency,[13],inactive
same,Potency,[14],inactive
COCCOC,Potency,[1],inactive
same,Potency,[15],inactive
same,Potency,[16],inactive
same,outcome,[2],inactive
same,outcome,[3],inactive
same,Potency,[4],inactive
same,outcome,[17],inactive
same,outcome,[5],inactive
same,outcome,[7],inactive
same,outcome,[9],inactive
same,Potency,[10],inactive
same,outcome,[11],inactive
same,Potency,[12],inactive
same,Potency,[13],inactive
same,Potency,[14],inactive
Cc1cc2nc3ccc(=[N+](C)C)cc-3sc2cc1N,Potency,[18],inactive
same,Potency,[1],7.5 µM (active)
same,Potency,[16],3.76 µM (active)
same,outcome,[2],inactive
same,outcome,[3],inactive
same,Potency,[4],inactive
same,outcome,[17],inactive
same,outcome,[5],inactive
same,Potency,[6],inactive
same,outcome,[7],inactive
same,outcome,[8],inactive
same,outcome,[9],inactive
same,Potency,[10],inactive
same,outcome,[11],inactive
same,Potency,[12],inactive
CC1=C(/C=C/C(C)=C\C=C\C(C)=C\C(=O)O)C(C)(C)CCC1,Potency,[18],inactive
same,Potency,[19],inactive
same,Potency,[15],inactive
same,outcome,[2],inactive
same,outcome,[3],inactive
same,Potency,[4],inactive
same,outcome,[17],inactive
same,outcome,[5],inactive
same,Potency,[6],inactive
same,outcome,[7],inactive
same,outcome,[8],inactive
same,Potency,[10],inactive
same,outcome,[11],inactive
same,Potency,[12],inactive
Cc1ccc(Nc2nccc(N(C)c3ccc4c(C)n(C)nc4c3)n2)cc1S(N)(=O)=O,Potency,[18],inactive
same,Potency,[19],26.6 µM (active)
same,Potency,[15],inactive
same,Potency,[16],0.75 µM (active)
same,outcome,[2],inactive
same,Potency,[4],inactive
same,outcome,[17],inactive
same,outcome,[5],inactive
same,Potency,[6],inactive
same,outcome,[7],inactive
same,outcome,[8],inactive
same,outcome,[9],inactive
same,Potency,[10],inactive
same,outcome,[11],inactive
same,Potency,[12],inactive
O=C(N/N=C/c1ccc([N+](=O)[O-])o1)c1ccc(O)cc1,Potency,[18],inactive
same,Potency,[1],inactive
same,Potency,[16],1.27 µM (active)
same,"fluorescence, relative to Rose Bengal",[2],-0.334% [at 18.6 µM]
same,"fluorescence, % of fluorescein control",[3],-0.0853% [at 18.6 µM]
same,"fluorescence, % of triamterene",[4],0.159% [at 18.6 µM]
same,"fluorescence, % of fluorescent control",[17],0.101% [at 18.6 µM]
same,"fluorescence, % of fluorescein",[5],0.0272% [at 18.6 µM]
same,"fluorescence, % of fluorescent control",[6],-0.307% [at 18.6 µM]
same,activity change,[7],0.0091% [at 18.6 µM]
same,"fluorescence, % of fluorescent control",[10],-0.18% [at 18.6 µM]
same,"fluorescence, % of fluorescein control",[11],-0.0078% [at 18.6 µM]
same,"fluorescence, % of fluorescent control",[12],-0.0309% [at 18.6 µM]
same,Potency,[13],inactive
same,Potency,[14],inactive
COc1cc2c(cc1OC)-c1cc(=Nc3c(C)cc(C)cc3C)n(C)c(=O)n1CC2,Potency,[18],inactive
same,Potency,[1],29.8 µM (active)
same,Potency,[19],29.8 µM (active)
same,outcome,[2],inactive
same,outcome,[3],inactive
same,Potency,[4],inactive
same,outcome,[5],inactive
same,Potency,[6],inactive
same,outcome,[7],inactive
same,outcome,[8],inactive
same,outcome,[9],inactive
same,Potency,[10],inactive
same,outcome,[11],inactive
same,Potency,[12],inactive
c1cc[c]([Bi]([c]2ccccc2)[c]2ccccc2)cc1,Potency,[18],inactive
same,Potency,[19],inactive
same,Potency,[16],24.3 µM (active)
same,outcome,[2],inactive
same,outcome,[3],inactive
same,Potency,[4],inactive
same,outcome,[17],inactive
same,Potency,[6],inactive
same,outcome,[7],inactive
same,Potency,[10],inactive
same,outcome,[11],inactive
same,Potency,[13],inactive
same,Potency,[14],19.5 µM (active)
CCCCCCCCCCCCCCC[C@H](O)[C@@H](N)CO,Potency,[18],inactive
same,Potency,[19],inactive
same,outcome,[2],inactive
same,outcome,[3],inactive
same,Potency,[4],inactive
same,outcome,[17],inactive
same,outcome,[5],inactive
same,outcome,[7],inactive
same,outcome,[8],inactive
same,outcome,[9],inactive
same,Potency,[10],inactive
same,outcome,[11],inactive
same,Potency,[12],inactive
same,Potency,[13],inactive
